Results filed as inconclusive are left out. Values without a mark were called inactive. The source made the active and inactive calls. Calls follow the shape of the full dose curve; tested in HEK293 reporter line.
Assay: qHTS for Inhibitors of the Functional Ribonucleoprotein Complex (vRNP) of Lymphocytic Choriomeningitis Arenaviruses (LCMV): Viability assay - alamar blue signal for LCMV Primary Screen (AID 1347085); also: nearly all actives have a fitted effect of over 80% in size
Conditions: alamar blue viability counter-screen, LCMV vRNP screen cells; series mostly up to 57.5 µM; activity change, negative = lower viability: at the top concentration
% is scaled to controls: 0 for no effect and ±100 for the full control effect; potency is read from the fitted curve at half-maximal effect.

| Structure (SMILES) | activity change, negative = lower viability | Potency |
| --- | --- | --- |
| CC(C)c1onc(-c2c(Cl)cccc2Cl)c1COc1ccc(C=Cc2cccc(C(=O)O)c2)c(Cl)c1 | 12.2% |  |
| COc1ccc(C(=O)OC2CC3CCC(C2)[N+]3(C)[O-])cc1OC (stereo not given) | -3.33% |  |
| C[C@@H]1C(=O)O[C@@H]2CC34[C@H]5C[C@@H](C(C)(C)C)C36[C@H](OC(=O)[C@@H]6O)OC4(C(=O)O5)[C@@]12O (stereo not given in full) | 0.23% |  |
| C=C[C@@]1(C)CC(=O)[C@]2(O)[C@@]3(C)[C@@H](O)CCC(C)(C)[C@@H]3[C@H](OC(C)=O)[C@H](O)[C@@]2(C)O1 | -33.4% |  |
| NC[C@@H]1O[C@@H](O[C@H]2[C@@H](O)[C@H](O[C@@H]3[C@@H](O)[C@@H](N)C[C@H](N)[C@H]3O[C@H]3O[C@H](CN)[C@@H](O)[C@@H](O)[C@H]3N)O[C@H]2CO)[C@H](N)[C@@H](O)[C@@H]1O | 0.862% |  |
| CCC(CC)C(=O)O | 9.24% [at 115 µM] |  |
| O=C(/C=C/c1ccc(O)cc1)OC[C@H]1O[C@@H](Oc2c(-c3ccc(O)cc3)oc3cc(O)cc(O)c3c2=O)[C@H](O)[C@@H](O)[C@@H]1O | 2.4% [at 24.7 µM] |  |
| CC1=CC2OC3CC4OC(=O)C=CC=CC(C(C)O)OCC(O)C(C)CC(=O)OCC2(CC1O)C4(C)C31CO1 (stereo not given) | -144% |  |
| Cc1cc(Nc2nc(N[C@@H](C)c3ccc(F)cc3)c(C#N)cc2F)n[nH]1 |  | 10.9 µM (active) |
| COC(=O)c1ccc(OC)cc1 | 11.9% [at 115 µM] |  |
| O=C[C@H](O)[C@@H](O)[C@H](O[C@H]1O[C@H](CO)[C@@H](O[C@H]2O[C@H](CO)[C@@H](O)[C@H](O)[C@H]2O)[C@H](O)[C@H]1O)[C@H](O)CO | 2.44% |  |
| C=C1C[C@@]23CC4C5[C@@]6(C)C[C@H](O)C[C@@]57C2[C@H](O)[C@@H]1[C@H](O)[C@H]3[C@H]7N4C6 | -0.312% |  |
| CCCCC/C=C\C/C=C\C[C@H](O)/C=C/C=C\CCCC(=O)O | 7.12% [at 0.757 µM] |  |
| CCC(=O)NC[C@H](Cc1ccc(OCCc2nc(-c3ccccc3)oc2C)cc1)NC(C)=CC(=O)c1ccc(C(F)(F)F)cc1 | -25.9% |  |
| CC1=C(O)C(=O)CO1 | 30.4% [at 115 µM] |  |
| COc1ccc(C[C@@H](C)[C@@H](C)Cc2ccc(OC)c(OC)c2)cc1OC |  | 12.2 µM (active) |
| CCCCCCCCCCCCCC | 23.6% [at 115 µM] |  |
| COC(=O)C1(Cc2ccc(O)c(CC3OC3(C)C)c2)OC(=O)C(O)=C1c1ccc(O)cc1 (stereo not given) | 13% |  |
| C=C(C)[C@@H]1CCC2(C(=O)O)CC[C@]3(C)[C@H](CC[C@@H]4[C@@]5(C)CCC(=O)C(C)(C)[C@@H]5CC[C@]43C)[C@@H]12 (stereo not given in full) | 11.6% |  |
| CC(O)CC(=O)O (stereo not given) | 15.8% |  |

| Structure (SMILES) | activity change, negative = lower viability | Potency |
| --- | --- | --- |
| Nc1nc(Cl)nc2c1ncn2[C@@H]1O[C@H](CO)C(O)[C@H]1O (stereo not given in full) | 5.08% |  |
| C=CC(C)(CCC=C(C)C)OC=O (stereo not given) | 18.4% [at 115 µM] |  |
| CC(C)=CCC/C(C)=C/C(=O)O | 21.8% [at 115 µM] |  |
| CC12CCC(C1)C(C)(C)C2O (stereo not given) | -139% [at 115 µM] |  |
| CC(=O)OC(C)c1ccccc1 (stereo not given) | -46.1% [at 115 µM] |  |
| COc1cc(C)cc(C(=O)O)c1C1=C(O)c2cccc(O)c2C(=O)C1=O | -8.6% |  |
| COC1=CC(=O)CC(C)C12Oc1cc(OC)cc(OC)c1C2=O (stereo not given) | -4.14% |  |
| NC1C(O)OC(CO)[C@@H](O)[C@@H]1O[C@H]1O[C@@H](C(=O)O)C(O)C(O)C1O (stereo not given in full) | 14.5% |  |
| C[C@H]1[C@H](C)CC[C@]2(C(=O)O)CC[C@]3(C)C(=CC[C@@H]4[C@@]5(C)C[C@@H](O)[C@H](O)C(C)(C)[C@@H]5CC[C@]43C)[C@H]12 | 4.81% |  |
| COc1c2ccoc2c(OC[C@@H](OC(C)=O)C(C)(C)O)c2oc(=O)ccc12 | -5.59% |  |
| CCCCC[C@H](O)/C=C/[C@H]1OC(O)C[C@H](O)[C@@H]1C/C=C\CC(=O)O (stereo not given in full) | -0.195% [at 0.757 µM] |  |
| CC1(C)CCC[C@]2(C)[C@H]3CCO[C@]3(C)CC[C@@H]12 | 17.8% [at 115 µM] |  |
| CC12C=CC(=O)C=C1CCC1C2C(=O)CC2(C)C(=O)CCC12 (stereo not given) | 6.18% |  |
| COc1ccc2c(c1)C(=O)CC(c1ccc(OC)c(OC)c1)O2 (stereo not given) | 9.19% |  |
| O=C(NCCCCNCCCNC(=O)c1ccccc1)c1ccccc1 | -0.202% |  |
| CCCCN | -6.79% |  |
| COc1ccc(-c2coc3cc(O)ccc3c2=O)cc1OC | -1.4% |  |
| CCC(=O)OCC(=O)[C@@]1(OC(=O)CC)[C@@H](C)C[C@@H]2[C@H]3CCC4=CC(=O)C=C[C@]4(C)[C@@]3(F)[C@@H](O)C[C@@]21C | -10.4% |  |
| Nc1nc(Cl)nc2c1ncn2[C@@H]1O[C@H](CO)[C@@H](O)[C@H]1F |  | 0.243 µM (active) |
| COc1cc(/C=C/c2ccccc2)cc(OC)c1 | 8.08% |  |

Reference: PubChem BioAssay (NCATS)
